# PubChem BioAssay
# The source made the active and inactive calls.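 Rule for the calls, unless noted: active = NADPH fluorescence slope more negative than the mean of all samples by about 3 SD, 99.7% confidence; inactive = the rest.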
# Columns and labels:
# [1] = inhibitors of TNFa-induced NFkB p65 translocation, primary screen, imaging, HUVEC, MLSMR starter and 10KST1 sets (AID 438;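 active = inhibition above 20% together with a positive visual image hit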;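 note: compound added about 3h40 before a 20 min TNFalpha stimulation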;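 for inhibition: signal is the nuclear over cytoplasmic p65 intensity ratio per well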); settings: HUVEC TNFa-induced p65 nuclear translocation; cell count: measured here: nuclei count (cytotoxicity indicator), at 2.08 µM; inhibition: at 2 µM, stronger effect = higher value, 0% TNFa-plus-vehicle, 100% no-TNFa wells
# [2] = inhibitors of mutant huntingtin aggregation, primary screen, imaging, exon1htt(103Q)mCFP cells, high-content imaging (AID 483;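 active = visual image review flags a hit and inhibition of aggregation exceeds 20%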;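 note: compound exposure lasted 3 days before fixation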;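 for nuclei count: percent of the per-plate median nuclei count of sample wells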); settings: exon1htt(103Q)mCFP cell line, aggregate imaging, at 2 µM; inhibition of aggregation: stronger effect = higher value; nuclei count: measured here: cell count, toxicity
# [3] = inhibitors of E-selectin induction by TNFa, primary screen, imaging, HUVEC, immunofluorescence, MLSMR starter and 10KST1 sets (AID 487;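 active = visually confirmed hit in the image check and inhibition above 20%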;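 for inhibition: signal is fraction of cell area covered by stained E-selectin grains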;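 for nuclei count: 100% = median nuclei count of all wells on the same plate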); settings: HUVEC TNFalpha-induced E-selectin immunofluorescence imaging, at 2 µM; inhibition: stronger effect = higher value; nuclei count: measured here: cell number, toxicity
# [4] = molecular target: Voltage-gated potassium channel subunit beta-2 (Rattus norvegicus) (UniProt P62483); experiment: KvBeta enzyme negative modulators, primary screen, biochemical, NADPH fluorescence (AID 622;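 active = fluorescence slope higher than the sample average by over 3 SD, cut at about -0.22 in these data, passing the limit was not always enough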;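 note: slope of raw intensity against log time taken from 70 to 1610 s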); settings: recombinant KvBeta, 4-cyanobenzaldehyde reduction, at 10 µM, stronger effect = higher value
# Voltage-gated potassium channel subunit beta-2 (Rattus norvegicus), sequence (P62483 whole entry, looked up): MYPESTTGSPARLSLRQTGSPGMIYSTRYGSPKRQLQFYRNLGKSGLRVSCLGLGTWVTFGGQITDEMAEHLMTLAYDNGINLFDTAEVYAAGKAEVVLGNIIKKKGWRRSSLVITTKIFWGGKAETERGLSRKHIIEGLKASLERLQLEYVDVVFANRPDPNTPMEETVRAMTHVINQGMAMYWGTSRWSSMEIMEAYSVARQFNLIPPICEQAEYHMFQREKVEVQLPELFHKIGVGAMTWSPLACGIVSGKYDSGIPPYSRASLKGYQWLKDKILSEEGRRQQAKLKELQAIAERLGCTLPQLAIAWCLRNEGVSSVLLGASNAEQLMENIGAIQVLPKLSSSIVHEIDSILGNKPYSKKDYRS
# [5] = molecular target: Voltage-gated potassium channel subunit beta-2 (Rattus norvegicus) (UniProt P62483); experiment: KvBeta positive modulators, primary screen, biochemical, NADPH fluorescence (AID 623); settings: Recombinant KvBeta, NADPH fluorescence decrease slope, 10 min; at 10 µM; stronger effect = lower value;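 note: fluorescence intensity change per second fitted from 20 to 320 s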
# [6] = molecular target: Alpha-2C adrenergic receptor (Homo sapiens) (UniProt P18825); experiment: modulators of alpha2C/GIRK thallium flux, primary screen, cell-based, HEK293 alpha2C/GIRK1/2 (AID 624;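 active = fluorescence slope after compound addition differing from the mean of all screened samples at 99.7% confidence, in either direction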;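 note: slope of fluorescence ratio to pre-addition baseline per second over 15 to 24 s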); settings: thallium flux BTC fluorescence, at 10 µM, actives lie on both sides
# Alpha-2C adrenergic receptor (Homo sapiens), sequence (P18825 whole entry, looked up): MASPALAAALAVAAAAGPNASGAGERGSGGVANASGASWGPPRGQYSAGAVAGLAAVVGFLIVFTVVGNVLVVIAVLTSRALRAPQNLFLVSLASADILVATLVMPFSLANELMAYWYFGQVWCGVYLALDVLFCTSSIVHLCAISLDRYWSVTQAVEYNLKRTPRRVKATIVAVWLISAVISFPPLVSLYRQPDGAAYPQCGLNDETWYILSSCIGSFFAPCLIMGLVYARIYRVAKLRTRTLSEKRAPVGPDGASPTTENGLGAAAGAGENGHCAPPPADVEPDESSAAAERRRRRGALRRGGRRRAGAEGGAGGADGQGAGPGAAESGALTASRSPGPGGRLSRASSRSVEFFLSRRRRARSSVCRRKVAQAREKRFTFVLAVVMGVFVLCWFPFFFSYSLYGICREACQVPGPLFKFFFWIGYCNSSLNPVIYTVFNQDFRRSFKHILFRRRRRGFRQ
# [7] = inhibitors of Sendai virus-induced IRF3 signaling, primary screen, TLR/RLR signaling modifier project, cell-based, Sendai virus stimulus, luciferase, 10K MLSCN set (AID 602276;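 active = inhibition at or above 50% at 10 µM; inactive = inhibition below 50%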;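 note: firefly luciferase from ISG56 promoter only with Renilla not read in this screen; 0% = Sendai virus plus DMSO and 100% = medium plus DMSO without virus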); settings: HEK293 RL24 IRF3 luciferase reporter, at 10 µM, stronger effect = higher value
# [8] = inhibitors of poly I:C-induced TLR3 signaling, primary screen, cell-based, poly I:C stimulus, luciferase, 10K MLSCN set (AID 602277;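 active = inhibition of the reporter signal at or above 50%; inactive = inhibition below 50%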); settings: HEK293-TLR3 RL24 IRF3 luciferase reporter, at 10 µM, stronger effect = higher value
# [9] = DUSP6 inhibitors restoring Erk phosphorylation by chemical complementation, primary imaging in DUSP6-transfected HeLa (AID 609;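 active = compounds giving at least 50% inhibition in the cell-based MKP-3 phosphatase rescue imaging test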;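 for inhibition: phospho-Erk level distribution per well compared with pooled transfected vehicle control wells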); settings: HeLa MKP-3 transfected, phospho-Erk imaging KS statistic, at 10 µM, cells stimulated with TPA for 15 min
# [10] = molecular target: Dual specificity protein phosphatase 6 (Homo sapiens) (UniProt Q16828); experiment: as above; settings: HeLa MKP-3 transfected, phospho-Erk imaging KS statistic; at 10 µM; stronger effect = higher value; cells stimulated with TPA for 15 min
# Dual specificity protein phosphatase 6 (Homo sapiens), sequence (Q16828 whole entry, looked up): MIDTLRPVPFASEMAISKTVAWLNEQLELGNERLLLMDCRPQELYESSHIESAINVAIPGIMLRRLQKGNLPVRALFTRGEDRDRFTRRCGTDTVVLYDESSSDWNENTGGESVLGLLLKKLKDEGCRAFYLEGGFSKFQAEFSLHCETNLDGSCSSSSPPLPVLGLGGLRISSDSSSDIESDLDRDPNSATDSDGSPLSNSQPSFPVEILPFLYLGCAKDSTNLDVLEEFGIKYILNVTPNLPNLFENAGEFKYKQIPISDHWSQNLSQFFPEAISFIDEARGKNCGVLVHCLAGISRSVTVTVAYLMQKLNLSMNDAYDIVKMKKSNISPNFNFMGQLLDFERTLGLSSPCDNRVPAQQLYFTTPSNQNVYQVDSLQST
# [11] = molecular target: Muscarinic acetylcholine receptor M4 (Homo sapiens) (UniProt P08173); experiment: compounds altering M4/GIRK thallium flux, either direction, primary screen, M4 allosteric agonist project, cell-based, HEK293 M4/GIRK, BTC-AM (AID 625;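 active = fluorescence slope after compound addition differing from the mean of all tested samples at 99.7% confidence, mostly higher but some lower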;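 note: thallium influx through GIRK channels coupled to M4 in HEK293 cells with BTC-AM dye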); settings: at 10 µM, actives lie on both sides
# Muscarinic acetylcholine receptor M4 (Homo sapiens), sequence (P08173 whole entry, looked up): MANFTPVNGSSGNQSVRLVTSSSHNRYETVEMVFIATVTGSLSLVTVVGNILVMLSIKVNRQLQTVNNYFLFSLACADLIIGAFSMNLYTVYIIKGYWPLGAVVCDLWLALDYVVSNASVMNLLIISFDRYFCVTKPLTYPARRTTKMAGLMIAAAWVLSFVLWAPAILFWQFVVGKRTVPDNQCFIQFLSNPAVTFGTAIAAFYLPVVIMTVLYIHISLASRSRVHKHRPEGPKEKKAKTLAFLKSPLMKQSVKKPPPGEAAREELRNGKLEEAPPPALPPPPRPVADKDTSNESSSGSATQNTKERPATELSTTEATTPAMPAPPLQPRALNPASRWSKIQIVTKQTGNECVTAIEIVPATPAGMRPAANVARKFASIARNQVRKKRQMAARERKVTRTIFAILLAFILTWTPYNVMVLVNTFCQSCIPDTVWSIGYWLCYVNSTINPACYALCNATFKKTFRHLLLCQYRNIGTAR
# [12] = inhibitors of larval lipid processing in zebrafish, primary screen, whole organism, PED6 fluorescence, gall bladder and intestine (AID 686;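 active = a full or partial loss of lipid-probe fluorescence in the fish gall bladder, intestine or both, judged by eye; inactive = no fluorescence loss, or compound toxic to the fish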;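 note: larvae 5 to 7 days old with five fish per well; signal comes from phospholipase A2 cleavage of quenched PED6 carried via bile; overnight exposure to compound and PED6 before scoring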); settings: Zebrafish larvae PED6 lipid processing, fluorescence scoring; screened at 20 µM (by protocol)
# [13] = inhibitors of Chlamydomonas gravitaxis, primary screen, whole organism, Chlamydomonas reinhardtii, WT vs cilia-less mutant, absorbance, 96-well (AID 463189;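 active = inhibition at or above 50% relative to wild type and mutant plate controls; inactive = inhibition below 50%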;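 note: 0% = wild type cc124 cells in DMSO and 100% = ciliumless bld1 mutant cells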); settings: OD600 absorbance, 2 days, at 10 µM, stronger effect = higher value
# [14] = measured here: cell density z-score
# [15] = measured here: nuclear c-Myc green intensity z-score
# [16] = measured here: nuclear pErk red intensity z-score, stronger effect = higher value
SMILES,cell count [1],inhibition [1],inhibition of aggregation [2],nuclei count [2],inhibition [3],nuclei count [3],fluorescence slope [4],NADPH fluorescence slope [5],slope [6],inhibition [7],inhibition [8],"z-score [9, 14]","z-score [9, 15]","z-score [9, 16]",inhibition [10],fluorescence slope [11],outcome [12],inhibition [13]
CC(=O)Nc1ccc(N=Cc2nc(-c3ccc(C)cc3)oc2O)cc1,1080,-11.6% (inactive),-4% (inactive),119%,-287% (inactive),132%,-0.281 (inactive),1.5e-05 (inactive),0.00463 (inactive),1.5% (inactive),-2.56% (inactive),–,–,–,–,–,–,–
O=C(OCc1ccc2c(c1)OCO2)c1ccc(S(=O)(=O)N2CCCCC2)cc1,732,4.4% (inactive),-6.1% (inactive),102%,83.3% (active),87.7%,-0.415 (inactive),-5.1e-05 (inactive),0.00821 (inactive),7.08% (inactive),9.8% (inactive),–,–,–,–,–,–,–
O=C(CSc1nc2ccccc2s1)Nn1cnnc1,461,-6.2% (inactive),–,–,–,166%,-0.439 (inactive),-7.8e-05 (inactive),–,–,–,-0.815,-1.79,0.477,6.04% (inactive),0.00557 (inactive),inactive,17.1% (inactive)
CCCCC(=O)NCCNc1nc2c(c(=O)n(C)c(=O)n2C)n1Cc1ccccc1,555,-6.3% (inactive),-14.2% (inactive),105%,28.6% (inactive),106%,-0.615 (inactive),-5.2e-06 (inactive),0.00636 (inactive),15.2% (inactive),24.6% (inactive),–,–,–,–,–,–,–
Cc1cc(OCC(=O)NCCO)cc(C)c1Cl,419,-2.3% (inactive),11.1% (inactive),73.3%,28.3% (inactive),92.3%,-0.428 (inactive),2.8e-05 (inactive),0.00371 (inactive),-0.456% (inactive),24.5% (inactive),–,–,–,–,–,–,–
COc1ccc(OC)c(S(=O)(=O)N2CCC(C(=O)NCc3ccccc3OC)CC2)c1,782,-2.1% (inactive),-13.8% (inactive),107%,-74.6% (inactive),133%,-0.517 (inactive),-1.4e-05 (inactive),0.00487 (inactive),4.82% (inactive),13.9% (inactive),–,–,–,–,–,–,–
CCOC(=O)C(C)(C)Sc1nc2c(cnn2-c2ccc(C)cc2)c(=O)[nH]1,387,-1.6% (inactive),-13.4% (inactive),106%,-44.8% (inactive),106%,-0.626 (inactive),-2.5e-05 (inactive),0.00578 (inactive),9.78% (inactive),34% (inactive),–,–,–,–,–,–,–
COC(=O)c1c(-n2cnnn2)sc(C)c1C,504,-4.7% (inactive),–,–,–,172%,-0.421 (inactive),-4.5e-05 (inactive),–,–,–,-0.751,1.91,1.76,-2.29% (inactive),0.00518 (inactive),inactive,-6.11% (inactive)
N#CCCNCC1(c2ccccc2)CCCC1,567,-9.1% (inactive),-10.6% (inactive),108%,1.8% (inactive),104%,-0.576 (inactive),-4.5e-05 (inactive),0.00572 (inactive),2.93% (inactive),9.79% (inactive),–,–,–,–,–,–,–
CCCn1nc(CC(=O)O)c2ccccc2c1=O,468,-12.3% (inactive),18.8% (inactive),123%,-10.6% (inactive),119%,-0.426 (inactive),-3.1e-05 (inactive),0.00533 (inactive),16.7% (inactive),16.8% (inactive),–,–,–,–,–,–,–
CCOC(=O)N1CCN(C(=O)CSCC(=O)Nc2nc(-c3ccc(OC)cc3)cs2)CC1,450,2.7% (inactive),-44% (inactive),54%,41.9% (inactive),91.3%,-0.425 (inactive),-8.7e-05 (inactive),0.00636 (inactive),-14.1% (inactive),-24.6% (inactive),–,–,–,–,–,–,–
Cc1cccc(OCCNC(=O)c2ncn[nH]2)c1,228,4.2% (inactive),1.8% (inactive),100%,-263% (inactive),144%,-0.443 (inactive),-1.6e-05 (inactive),0.00209 (inactive),5.98% (inactive),32.3% (inactive),–,–,–,–,–,–,–
c1ccc(C2(Cn3ccc4ccccc43)OCCO2)cc1,311,-13% (inactive),-6% (inactive),109%,-115% (inactive),123%,-0.482 (inactive),2.6e-06 (inactive),0.00648 (inactive),4.02% (inactive),12% (inactive),–,–,–,–,–,–,–
CN(C(=O)C1CCCO1)c1nnc(-c2ccncc2)s1 (centres undefined),279,-2.1% (inactive),4.6% (inactive),103%,-10.8% (inactive),103%,-0.322 (inactive),-4.6e-05 (inactive),0.00538 (inactive),-12% (inactive),-17.4% (inactive),–,–,–,–,–,–,–
CCOC(=O)C1CCN(C(=O)C2(NC(=O)Nc3ccccc3Cl)CCCCC2)CC1,568,-4.9% (inactive),-41.9% (inactive),107%,-54.8% (inactive),105%,-0.626 (inactive),5.4e-06 (inactive),0.0059 (inactive),15% (inactive),20.6% (inactive),–,–,–,–,–,–,–
CCOc1ccccc1C(=O)NC(C)c1ccc2c(c1)OCO2 (centres undefined),368,0.8% (inactive),0.3% (inactive),122%,-6.7% (inactive),92.4%,-0.523 (inactive),-5.4e-05 (inactive),0.00595 (inactive),15.1% (inactive),-8.04% (inactive),–,–,–,–,–,–,–
Cc1[nH]nc2c1C(c1ccc(F)cc1)C1=C(CC(C)(C)CC1=O)N2 (centres undefined),561,-30.6% (inactive),4.4% (inactive),98.7%,-52.8% (inactive),102%,-0.451 (inactive),-8.1e-06 (inactive),0.00591 (inactive),10.5% (inactive),32.3% (inactive),–,–,–,–,–,–,–
c1ccc(-n2c(Sc3cnccn3)nnc2-c2cccs2)cc1,362,-24.6% (inactive),2.4% (inactive),100%,-37.1% (inactive),149%,-0.612 (inactive),-1.5e-05 (inactive),0.00525 (inactive),-2.69% (inactive),12.5% (inactive),–,–,–,–,–,–,–
CC1CCCCC1NC(=O)Cn1nnc(-c2ccc(Cl)cc2)n1 (centres undefined),447,1.9% (inactive),-8.6% (inactive),92.4%,-27.6% (inactive),99.4%,-0.578 (inactive),-2.2e-05 (inactive),0.00728 (inactive),-4.91% (inactive),-12% (inactive),–,–,–,–,–,–,–
CC(=O)N1CCN=C1SCc1ccc(Br)cc1,442,14.5% (inactive),15.2% (inactive),95.1%,39.5% (inactive),98.6%,-0.632 (inactive),-9.6e-06 (inactive),0.00733 (inactive),-0.301% (inactive),22.3% (inactive),–,–,–,–,–,–,–
Cc1ccc(NC(=O)c2cc(N3CCOCC3)nc3ccccc23)cc1,674,-10.2% (inactive),–,–,–,174%,-0.393 (inactive),-2.7e-05 (inactive),–,–,–,0.315,1.28,0.543,-16.8% (inactive),0.00495 (inactive),inactive,19% (inactive)
CN1CCc2nc(SCCOc3ccccc3)c(C#N)cc2C1,319,-4% (inactive),0% (inactive),93.7%,-44.8% (inactive),114%,-0.346 (inactive),-9.3e-07 (inactive),0.00342 (inactive),-2.8% (inactive),2.79% (inactive),–,–,–,–,–,–,–
Cc1cc(C(=O)CSc2nnc(-c3ccco3)o2)c(C)n1CC1COc2ccccc2O1 (centres undefined),393,0% (inactive),15.2% (inactive),90.2%,-115% (inactive),105%,-0.516 (inactive),-2.2e-05 (inactive),0.00446 (inactive),9.81% (inactive),3.57% (inactive),–,–,–,–,–,–,–
O=C1CCCc2nc(N3CCCCC3)sc21,629,-15.2% (inactive),-20.4% (inactive),108%,-13.1% (inactive),86.9%,-0.424 (inactive),-4.5e-05 (inactive),0.00423 (inactive),-57.2% (inactive),-85.2% (inactive),–,–,–,–,–,–,–
Nc1nc(-n2cnnc2)nn1-c1ccccc1,414,5.5% (inactive),-0.2% (inactive),97%,-44% (inactive),118%,-0.366 (inactive),-3e-05 (inactive),0.0053 (inactive),4.93% (inactive),4.43% (inactive),–,–,–,–,–,–,–
Cc1ccc(N2CCN(c3ccc(C)cc3)C(CC(=O)O)C2=O)cc1 (centres undefined),549,-4.7% (inactive),3.3% (inactive),92.3%,12.6% (inactive),108%,-0.499 (inactive),1.5e-05 (inactive),0.00583 (inactive),5.38% (inactive),4.47% (inactive),–,–,–,–,–,–,–
COc1cc(NC(=O)Cc2ccccc2OC)cc(OC)c1,575,-4.8% (inactive),9.8% (inactive),81.8%,-96.9% (inactive),87.6%,-0.452 (inactive),-2e-05 (inactive),0.00483 (inactive),-19% (inactive),-15% (inactive),–,–,–,–,–,–,–
O=C(CCc1ccccc1)Nc1ccncc1,412,1% (inactive),7.9% (inactive),94.1%,-273% (inactive),118%,-0.446 (inactive),-1.1e-05 (inactive),0.00342 (inactive),-2.19% (inactive),11.2% (inactive),–,–,–,–,–,–,–
Cc1cccn2c(=O)c(/C=C(\C#N)S(=O)(=O)c3ccccc3)c(N3CCN(C)CC3)nc12,468,-9.2% (inactive),–,–,–,183%,-0.457 (inactive),-6e-05 (inactive),–,–,–,-0.688,-1.21,-0.646,7.7% (inactive),0.00316 (inactive),inactive,1.87% (inactive)
CC1CCc2c(sc(N)c2C(N)=O)C1 (centres undefined),722,-4.4% (inactive),6.1% (inactive),88.3%,16.5% (inactive),98.4%,-0.371 (inactive),-1.7e-06 (inactive),0.00501 (inactive),5.07% (inactive),6.01% (inactive),–,–,–,–,–,–,–
